Drawing on PubChem BioAssay (Tox21), this text covers outcome for 40 compounds.

Results filed as inconclusive are left out. The source made the active and inactive calls. The call rests on the fitted dose curve; in most records, active means well fitted activation curve with a large enough effect in the signal ratio in the repeat runs, with a control signal flat (not every such curve was filed as active); inconclusive means weak or mixed curves; inactive means flat fitted curve, though single readings scatter; the % refers to the signal ratio.

A short description of the assay: qHTS assay for small molecule activators of the heat shock response signaling pathway (AID 743210). The note with it: HeLa HSE-bla reporter, beta-lactamase ratio, 5 h; series mostly up to 62.6 µM. An excerpt: U.S. Tox21 Program National Center for Advancing Translational Sciences [NCATS] NIH Chemical Genomics Center [NCGC] U.S. Environmental Protection Agency [EPA] National Institutes of Environmental Health Sciences [NIEHS] National Toxicology Program [NTP] U.S. Food and Drug Administration [FDA] Tox21 Assay Overview: Various chemicals, environmental and physiological stress conditions may lead to the activation of heat shock response/ unfolded protein response (HSR/UPR). There are three heat shock transcription factors (HSFs) (HSF-1, -2, and -4) mediating transcriptional regulation of the human HSR. To identify the compounds that activate HSR signaling, HSE-bla HeLa cell line (Invitrogen, Carlsbad, CA, USA) containing a beta-lactamase reporter gene under the control of the heat shock response elements was used to screen the Tox21 10K compound library.
Tox21 Assay Protocol Summary: The CellSensor HSE-bla HeLa cells (Invitrogen, Carlsbad, CA, USA) were dispensed at 1500 cells/6uL/well into 1536-well black wall/clear bottom plates using a Multidrop combi (Thermo Fisher Scientific, Waltham, MA) dispenser. After the assay plates were incubated at 37 C and 5% CO2 overnight, 23 nL of compounds dissolved in DMSO, positive controls or DMSO only was transferred to the assay plate by a Pintool station (Kalypsys, San Diego, CA). The plates were incubated at 37 C for 5 h. After 1 uL of LiveBLAzerTM B/G FRET substrate was added using a Flying Reagent Dispenser (Beckman Coulter, Indianapolis, IN, USA), the plates were incubated at room temperature for 2.5 h, and fluorescence intensity was measured by an Envision plate reader (PerkinElmer, Shelton, CT).
Consider `CCCCOC(=O)C(C)Oc1ccc(Oc2ccc(C(F)(F)F)cn2)cc1` (stereo not given), for which the result was inactive.

On to `O=C(NC1CCN(CCc2c[nH]c3ccccc23)CC1)c1ccccc1`, for which the outcome was inactive.

For the compound `Cc1cc(SC2=C(O)C[C@@](CCc3ccc(N)cc3)(C(C)C)OC2=O)c(C(C)(C)C)cc1CO`, the result was inactive.

`Cc1cccc(C)c1NC(=O)CN1CCCC1`: the outcome was inactive.

Take `CCOC(OCC)OCC`: the result was inactive.

In the case of `CCCC1CCCC(=O)O1` (stereo not given), the outcome was inactive.

With `[O-][n+]1ccc(Cl)cc1`, the outcome was inactive.

For the compound `O=C(O)c1cc(C(=O)O)cc([N+](=O)[O-])c1`, the outcome was inactive.

Turning to `CCC(CC)C(=O)O`, the outcome was inactive.

As for `COC(=O)c1cc(Cl)ccc1[N+](=O)[O-]`, the outcome was inactive.

For `C[C@@H](O)[C@H]1C(=O)N2C(C(=O)O)=C(S[C@@H]3CN[C@H](CNS(N)(=O)=O)C3)[C@H](C)[C@H]12`, the outcome was inactive.

On to `CCCCCCCCCCCC(=O)OCC`, for which the result was inactive.

Take `CCCCCCC/C=C/C=O`: the result was inactive.

For `O=c1[nH][nH]c2ccccc12`, the outcome was inactive.

With `NC(=O)c1ccccc1C(N)=O`, the outcome was inactive.

With `CC(=O)Nc1cccc(N)c1`, the result was inactive.

For `Oc1ccc(Oc2ccccc2)cc1`, the result was inactive.

On to `OCC(O)c1ccccc1` (stereo not given), for which the result was inactive.

On to `CCCCCCCCNC`, for which the outcome was inactive.

`Cc1nc2sccn2c(=O)c1CCN1CCC(=C(c2ccc(F)cc2)c2ccc(F)cc2)CC1`: the outcome was inactive.

In the case of `COc1cccc([C@H](O)C2CCN(CCc3ccc(F)cc3)CC2)c1OC`, the outcome was inactive.

Take `Cc1c(N=C=O)cccc1N=C=O`: the outcome was inactive.

As to `C1CCN(CN2CCCCC2)CC1`, the outcome was inactive.

Regarding `CC(C)(C)NCC(O)COc1ccc(NC(=O)NC2CCCCC2)cc1` (stereo not given), the outcome was inactive.

With `COc1ccc(C(=O)Nc2ccccc2)cc1[N+](=O)[O-]`, the outcome was inactive.

Consider `CC(C)Cc1nccs1`, for which the result was inactive.

As to `COc1ccc(/C=C/c2cc(OC)cc(=O)o2)cc1`, the result was inactive.

For the compound `Sc1nc(S)nc(S)n1`, the outcome was inactive.

Consider `O=C1c2ccccc2C(=O)C1c1ccc2ccccc2n1`, for which the result was inactive.

Consider `CC(C(=O)O)c1ccc(/C=C2\CCCCC2=O)cc1` (stereo not given), for which the outcome was inactive.

For the compound `Cc1c(Nc2ncccc2C(=O)O)cccc1C(F)(F)F`, the outcome was inactive.

As to `Cc1cc(C)n(CO)n1`, the outcome was inactive.

In the case of `FC1(F)C(F)(F)C(F)(F)C2(F)C(F)(C1(F)F)C(F)(F)C(F)(F)C1(F)C(F)(F)C(F)(F)C(F)(F)C(F)(F)C12F` (stereo not given), the outcome was inactive.

Consider `C/C(=C(\CCO)SS/C(CCO)=C(\C)N(C=O)Cc1cnc(C)nc1N)N(C=O)Cc1cnc(C)nc1N`, for which the result was inactive.

With `Cc1c(-c2cccnc2)c2ccccc2n1CCCCC(=O)O`, the result was inactive.

In the case of `CC1=C(C)C(=O)C(C(CCCCCC(=O)O)c2ccccc2)=C(C)C1=O` (stereo not given), the outcome was inactive.

For the compound `CCCCCCCCOCCCN`, the result was inactive.

Consider `O=[N+]([O-])c1ccc(Cl)cc1Cl`, for which the result was inactive.

In the case of `C1=COCCC1`, the result was inactive.

With `CC(CN=Cc1ccccc1O)N=Cc1ccccc1O` (stereo not given), the outcome was inactive.
